From paper PMC11062922 (Nature Chemical Biology, 2023)
Like-named read-outs stand apart in the source and are kept apart here.

Legend:
Design in all cases: species or system human, MV4-11 + K-562 + COLO205 + SK-N-BE2 + OVCAR-8
COX5A = details: read-out: apparent Kd, compound concentrations: 100 nM and 1000 nM (sheet 'Samples'), n = 1
CSNK1D = details: read-out: apparent Kd, n = 1
CSNK1E = details: read-out: apparent Kd, n = 1
DDR1 = details: read-out: apparent Kd, compound concentrations: 100 nM and 1000 nM (sheet 'Samples'), n = 1
DDR2 = details: read-out: apparent Kd, compound concentrations: 100 nM and 1000 nM (sheet 'Samples'), n = 1
DYRK1A = details: read-out: apparent Kd; compound concentrations: 100 nM and 1000 nM (sheet 'Samples'), CATDS: 4.6782776774364397E-2; n = 1
ILK = details: read-out: apparent Kd; compound concentrations: 100 nM and 1000 nM (sheet 'Samples'), CATDS: 4.86206826406465E-2; n = 1
JAK2 = details: read-out: apparent Kd; compound concentrations: 100 nM and 1000 nM (sheet 'Samples'), CATDS: 0.29618992494589602; n = 1
MAPK10 = details: read-out: apparent Kd; compound concentrations: 100 nM and 1000 nM (sheet 'Samples'), CATDS: 6.7537775874855099E-2; n = 1
MAPK14 = details: read-out: apparent Kd, n = 1
MAPK8 = details: read-out: apparent Kd; compound concentrations: 100 nM and 1000 nM (sheet 'Samples'), CATDS: 5.7180888411163297E-2; n = 1
MAPK9 = details: read-out: apparent Kd; compound concentrations: 100 nM and 1000 nM (sheet 'Samples'), CATDS: 0.15745137005687401; n = 1
MAPKAPK2 = details: read-out: apparent Kd, n = 1
NLK = details: read-out: apparent Kd; compound concentrations: 100 nM and 1000 nM (sheet 'Samples'), CATDS: 6.2213467797214997E-2; n = 1
RIPK2 = details: read-out: apparent Kd; compound concentrations: 100 nM and 1000 nM (sheet 'Samples'), CATDS: 7.3862527968221903E-2; n = 1
CLK4 = details: read-out: apparent Kd; compound concentrations:100 nM and 1000 nM (sheet 'Samples'); n = 1
CSNK2A1;CSNK2A3 = details: read-out: apparent Kd; compound concentrations:100 nM and 1000 nM (sheet 'Samples'); n = 1
FER = details: read-out: apparent Kd; compound concentrations:100 nM and 1000 nM (sheet 'Samples'); n = 1
FES = details: read-out: apparent Kd; compound concentrations:100 nM and 1000 nM (sheet 'Samples'); n = 1
GRK6 = details: read-out: apparent Kd; compound concentrations:100 nM and 1000 nM (sheet 'Samples'); n = 1
IGF1R = details: read-out: apparent Kd; compound concentrations: 100 nM and 1000 nM (sheet 'Samples'), CATDS: 0.29362976208520802; n = 1
INSR = details: read-out: apparent Kd; compound concentrations:100 nM and 1000 nM (sheet 'Samples'); n = 1
PIM1 = details: read-out: apparent Kd; compound concentrations:100 nM and 1000 nM (sheet 'Samples'); n = 1
PIM2 = details: read-out: apparent Kd; compound concentrations:100 nM and 1000 nM (sheet 'Samples'); n = 1
TNK1 = details: read-out: apparent Kd; compound concentrations:100 nM and 1000 nM (sheet 'Samples'); n = 1
FLT3 = details: read-out: apparent Kd; compound concentrations: 100 nM and 1000 nM (sheet 'Samples'), CATDS: 0.12065000979252; n = 1
NNT = details: read-out: apparent Kd; compound concentrations: 100 nM and 1000 nM (sheet 'Samples'), CATDS: 0.115819369976432; n = 1
PDXK = details: read-out: apparent Kd; compound concentrations: 100 nM and 1000 nM (sheet 'Samples'), CATDS: 0.115099137531036; n = 1
RET = details: read-out: apparent Kd; compound concentrations: 100 nM and 1000 nM (sheet 'Samples'), CATDS: 0.12937404694589899; n = 1
ZAK = details: read-out: apparent Kd; compound concentrations: 100 nM and 1000 nM (sheet 'Samples'), CATDS: 8.61130704510496E-2; n = 1
GARS = details: read-out: apparent Kd; compound concentrations: 100 nM and 1000 nM (sheet 'Samples'), CATDS: 0.27158737746623501; n = 1
NTRK1 = details: read-out: apparent Kd; compound concentrations: 100 nM and 1000 nM (sheet 'Samples'), CATDS: 0.40728649446902998; n = 1
[1] = compound concentrations:100 nM and 1000 nM (sheet 'Samples')

## Clc1ccc(-c2nn3ncccc3c2-c2ccnc(Nc3ccc4c(c3)OCCO4)n2)cc1 [GW829116X]
COX5A; CATDS: 5.4646770087593201E-2
  potency estimated from few doses: 1390 nM
CSNK1D; compound concentrations: 100 nM and 1000 nM (sheet 'Samples'), CATDS: 7.5632586412137201E-2
  potency estimated from few doses: 637 nM
CSNK1E; compound concentrations: 100 nM and 1000 nM (sheet 'Samples'), CATDS: 5.2875216757628997E-2
  potency estimated from few doses: 1530 nM
DDR1; CATDS: 8.5854125332601505E-2
  potency estimated from few doses: 495 nM
DDR2; CATDS: 5.1047862039129102E-2
  potency estimated from few doses: 1710 nM
DYRK1A
  potency estimated from few doses: 2320 nM
ILK
  potency estimated from few doses: 2010 nM
JAK2
  potency estimated from few doses: 72.6 nM
MAPK10
  potency estimated from few doses: 815 nM
MAPK14; compound concentrations: 100 nM and 1000 nM (sheet 'Samples'), CATDS: 7.0110586320851001E-2
  potency estimated from few doses: 749 nM
MAPK8
  potency estimated from few doses: 1230 nM
MAPK9
  potency estimated from few doses: 177 nM
MAPKAPK2; compound concentrations: 100 nM and 1000 nM (sheet 'Samples'), CATDS: 6.45632126081358E-2
  potency estimated from few doses: 904 nM
NLK
  potency estimated from few doses: 988 nM
RIPK2
  potency estimated from few doses: 670 nM

## COc1cc2c(cc1Nc1nc(Nc3ccsc3C(N)=O)c3cc[nH]c3n1)N(C(=O)CN(C)C)CCC2(C)C [GSK2163632A]
CLK4
  potency estimated from few doses: 1180 nM
CSNK2A1;CSNK2A3
  potency estimated from few doses: 1950 nM
FER
  potency estimated from few doses: 82.7 nM
FES
  potency estimated from few doses: 212 nM
GRK6
  potency estimated from few doses: 2050 nM
IGF1R
  potency estimated from few doses: 22 nM
INSR
  potency estimated from few doses: 6.22 nM
PIM1
  potency estimated from few doses: 647 nM
PIM2
  potency estimated from few doses: 1920 nM
TNK1
  potency estimated from few doses: 599 nM

## Fc1ccc(-c2ncn(C3CCNCC3)c2-c2ccnc(Oc3ccc(F)c(F)c3)n2)cc1 [SB-253228]
CSNK1D; [1]
  potency estimated from few doses: 505 nM
CSNK1E; [1]
  potency estimated from few doses: 1260 nM
MAPK14; [1]
  potency estimated from few doses: 395 nM
MAPKAPK2; [1]
  potency estimated from few doses: 125 nM

## COC(=O)Nc1nc2cc(Oc3ccc(NC(=O)Nc4cccc(Br)c4)cc3)ccc2[nH]1.Cl [GW694234A]
COX5A; CATDS: 0.15625736744525701
  potency estimated from few doses: 463 nM
DDR1; CATDS: 0.25244983438360302
  potency estimated from few doses: 217 nM
DDR2; CATDS: 0.115124869581512
  potency estimated from few doses: 865 nM
FLT3
  potency estimated from few doses: 777 nM
NNT
  potency estimated from few doses: 853 nM
PDXK
  potency estimated from few doses: 865 nM
RET
  potency estimated from few doses: 668 nM
ZAK
  potency estimated from few doses: 2040 nM

## FC(F)(F)c1ccc(-c2nn3ncccc3c2-c2ccnc(Nc3ccccc3)n2)cc1 [GW828206X]
DDR1; CATDS: 0.34932428035118401
  potency estimated from few doses: 1130 nM
GARS
  potency estimated from few doses: 2010 nM
NTRK1
  potency estimated from few doses: 854 nM
